This is one part of the list. Values without a mark were called inactive. The source made the active and inactive calls. Rule as the data show it: active = activation above about 45%; inactive = the rest.

Data on 16 molecules can be found in PubChem BioAssay AID1546 (The Scripps Research Institute Molecular Screening Center, 2009).

In this experiment the target is Neuropeptide Y receptor type 1 (Homo sapiens) (UniProt P25929). The experiment is described as follows: NPY-Y1 potentiators or agonists, confirmation, cell-based (AID 1546).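 Also: cells challenged with NPY at its EC10 plus isoproterenol stimulus.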 The following applies: cell-based NPY-Y1 potentiator/agonist assay; at 3.6 µM; active compounds read high.
Sequence of Neuropeptide Y receptor type 1 (Homo sapiens) (P25929 whole entry, looked up): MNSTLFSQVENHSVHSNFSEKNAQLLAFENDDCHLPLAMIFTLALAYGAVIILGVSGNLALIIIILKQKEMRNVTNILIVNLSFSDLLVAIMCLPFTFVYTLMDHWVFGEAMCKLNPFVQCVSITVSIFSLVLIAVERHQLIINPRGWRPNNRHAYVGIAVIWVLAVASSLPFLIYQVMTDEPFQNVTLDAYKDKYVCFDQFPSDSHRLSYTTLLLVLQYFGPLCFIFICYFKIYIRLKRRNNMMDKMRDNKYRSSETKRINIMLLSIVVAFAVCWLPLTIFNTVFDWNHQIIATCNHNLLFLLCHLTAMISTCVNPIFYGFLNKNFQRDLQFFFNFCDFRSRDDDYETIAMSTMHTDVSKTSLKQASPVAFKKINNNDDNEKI
Regarding `CSc1nc(-c2ccco2)nn1C(=O)c1ccccc1Cl`, the activation was 31.6%. The figure for `Cc1cccc(OCC(O)CN2CCN(CCN3C(=O)c4cccc5cccc(c45)C3=O)CC2)c1C` (stereo unspecified) is 63.5% (active); for `CN1C(=O)c2ccccc2C(C(=O)NCCCN2CCCC2)C1c1c[nH]c2ccccc12` (stereo unspecified) it is 7.17%; for `CCn1c2ccccc2c2cc(NC(=O)Nc3ccc([N+](=O)[O-])cc3C)ccc21` it is 26.1%. Turning to `O=C(c1cccs1)N1CCN(C(=O)N2CCOCC2)CC1`, the activation was -4.4%.

With `N#Cc1ccc(C(=O)Nc2nc(-c3cccs3)c(C(=O)C(F)(F)F)s2)cc1`, the activation is -50.3%. Regarding `Cc1ccccc1NCC(=O)N/N=C\c1ccc([N+](=O)[O-])s1`, the activation was 34.6%.

With `O=C(Nc1ccc2c(c1)CCC2)c1cccc(S(=O)(=O)Nc2ccccc2Cl)c1`, the activation was 5.62%. For `COC(=O)c1sc(-c2ccc(C(C)(C)C)cc2)cc1NC(=O)/C=C/C(=O)O`, the activation was 40.8%. For `COC(=O)c1ccc(NC(=O)CN(c2ccc(C)cc2)S(=O)(=O)c2c(C)n[nH]c2C)cc1`, the activation is 43%. Consider `CC1=C/C(=N\OS(=O)(=O)c2ccccc2)C=CC1=O`, for which the activation is 7.41%.

As for `O=[N+]([O-])c1cc(Cl)cc(/C=N/NC(=S)Nc2cc(S(=O)(=O)N3CCOCC3)ccc2Cl)c1O`, the activation is 72.1% (active). With `O=C(Nc1ccccc1C(F)(F)F)c1cc(-c2ccc(O)cc2)on1`, the activation was 2.15%. With `COCCn1nnnc1C(c1ccccc1Cl)N1CCN(c2ccccc2OC)CC1` (stereo unspecified), the activation is -14.9%.

`O=C1/C(=C/c2coc3ccc(O)cc3c2=O)SC(=S)N1c1ccccc1`: the activation is 26.1%. The figure for `CC(=O)c1ccc(NC(=O)C2CC(=O)Nc3nc4ccccc4n32)cc1` (stereo unspecified) is 38.7%.
